Pf Dd2 inh – Plasmodium falciparum Dd2 growth inhibition. P. falciparum Dd2 growth, SYBR Green, 72 h. Potency, µM (doses to about 28.9 µM), for inactives: at the highest dose activity, negative = inhibition, most hits filed as inhibitors. hit rate 4.3% among 120,000; active = well fitted inhibition curve with a large enough effect;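 also: plate controls were DMSO vehicle for no effect and reference drug for full effect; nearly all actives have a fitted effect of over 65% in size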
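Readout: SYBR Green fluorescence, 485 nm excitation, 535 nm emission, after ~16 h lysis at 37C. Before that, Dd2-infected red cells (2.5% hematocrit) grew 72 h with compound, 29 uM top final concentration.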
* = called active by the depositor; i = inactive; [ ] = dose if it differs, or a comment. This is one part of a sample in which hits are shown more often than they occur. Potency is read from the fitted curve at half-maximal effect.

SMILES | Pf Dd2 inh
COc1ccc(CN2CCCC3(C2)C(=NC2CCCCC2)NC(=O)N3c2cccc(OC)c2)cc1 (configuration not stated) | 8.9µM*
Cc1nc(C2CC2)ncc1C(=O)N(C/C=C/c1ccccc1)C1CC1 | -27%
COCCC(=O)N1CCC2(CC1)CC(Cc1nc(-c3ccncc3)no1)CCO2 (configuration not stated) | -7%
O=C([C@@H]1C[C@H](F)CN1S(=O)(=O)c1ccc(F)cc1F)N1CCCCC1 | 41%
CCCNC(=O)C1Cn2cccc2C(=O)N1Cc1ccccc1 (configuration not stated) | i
CNC(=O)[C@@H]1C[C@H](n2cc(CNC(=O)CCC3CCCCC3)nn2)CN1 | -2%
Cc1[nH]cnc1CN1CCNc2cc(Nc3ccccc3)ncc2C1 | 8%[44.1 µM]
COc1cncc([C@@H](NS(=O)(=O)c2cnn(C)c2)C2CC(O)C2)c1 (some centres not stated) | -1%
COc1ccc(-c2nc(C3CC3)nc3c2CCN(Cc2ccnn2C)CC3)cc1 | -1%
Cc1ccc(CNC(=O)c2ccc(NC(=O)c3cc4c(=O)[nH]c(C)cn4n3)cc2)cc1 | 4µM*
Cc1oc2c(c1C(=O)NCc1cccnc1)CN(Cc1ccc(F)cc1)CC2 | i
CNC(=O)[C@@H]1C[C@H](Oc2cccnc2)CN1C(=O)c1ccc(Cn2nc(C)cc2C)o1 | 30%
Cc1onc(C(=O)NCCc2noc(-c3ccncc3)n2)c1Cn1cc(Cl)cn1 | i
Cc1cc2nc3n(c(=O)c2n1CC(=O)Nc1ccc(F)cc1)CCC3 | i
COc1cccc(CC(=O)N2CCC(Cc3nc(-c4ccncc4)n[nH]3)C2)c1 (configuration not stated) | i
CCC1=C(C(=O)OC)C(c2cccc(C)c2)N2C(CC(=O)N3CCOCC3)=CSC2=N1 (configuration not stated) | -29%
COCc1ccc2c(c1)c(OC(C)(C)C(=O)Nc1cccnc1)nn2Cc1cccnc1 | i
C=CCn1cc2c3c(cccc31)[C@H](CC(C)C)N[C@H](C(=O)NCc1ccccn1)C2 | 11µM*
CCn1ncc(CN2CCC3(CCC3OC)CC2)c1C (configuration not stated) | i
COc1ccc(C)cc1NC(=O)CSc1ccc(-c2ccccn2)nn1 | 8.9µM*
CC(C)NC(=O)NCc1nnc2n1C(C(=O)NC(C)C)CC2 (configuration not stated) | 39%
COc1ccc(-n2cc(CN3CCC(O)CC3)c(-c3cccc(F)c3)n2)cc1 | 13µM*
CN(C)c1ccc(C(CNC(=O)c2ccc(C(C)(C)C)cc2)N2CCCC2)cc1 (configuration not stated) | 6.3µM*
CCn1nccc1C(=O)N1CCC2(CC1)CCC(O)(CN(C)C)CC2 | -4%
COc1cccc(N2CC(C(=O)N3CCOCC3)NC2=O)c1 (configuration not stated) | 15%[44.1 µM]
SMILES | Pf Dd2 inh
COc1ccccc1Nc1ncc2c(n1)CN(C(=O)C1CCC(OC)CC1)CCN2 (configuration not stated) | -13%[44.1 µM]
COc1ccc(F)c(-c2nc(CN(C)CC3(CO)CC3)c(C)o2)c1 | -25%
CN1C(=O)C(c2ccccc2)CC12CCN(C(=O)c1ccoc1)CC2 (configuration not stated) | -14%
CN(C)c1ccc(CN2CC(Oc3ccc(F)c(F)c3)C2)cc1 | -18%
CC(C)(C)n1ccc(C(=O)N2CCN(CC3CC3)[C@@H]3CS(=O)(=O)C[C@@H]32)c1 | 7%
COc1cc2c(cc1OC)C(COc1ccc(C(C)C)cc1)N(C(=O)c1ccc(S(=O)(=O)N3CCCC3)cc1)CC2 (configuration not stated) | 13µM*
Cc1ccc2oc(=O)c3cnn(CC(=O)N4CCN(c5ccccc5)CC4)c3c2c1 | 22%[5.79 µM]
Cc1ccccc1-c1nc(CS(=O)(=O)CC(=O)Nc2c(C)cccc2C)c(C)o1 | 4%
CCCN(CC1CCOC1)C(=O)NCCc1ccccc1 (configuration not stated) | 18%[5.79 µM]
Cc1sc2ccn(Cc3ccc(F)cc3)c(=O)c2c1C(=O)NCc1ccccn1 | i
Cc1cn(CC(=O)N2CCn3nc(Cc4ccccc4)cc3C2)c(=O)[nH]c1=O | 27%
Cc1nnc2n1CCC(N(C)C(=O)CCc1c[nH]c3ccccc13)CC2 (configuration not stated) | i
Cc1ccc(-n2c(/C=C/c3cc(Br)cs3)nc3ccccc3c2=O)cc1C | i
N#Cc1ccc(CN2CCCOCCNC(=O)CC2)cc1 | -8%
CN(C)CC(NC1CCC2(CCNCC2)CC1)c1ccccc1 (configuration not stated) | -19%
O=C(Nc1cc(F)ccc1F)N1CCC(CCNC(=O)C2(c3ccccc3)CC2)CC1 | -17%
CCOc1ccc(Nc2c(S(=O)(=O)c3ccc(C)cc3)cnc3cc(OC)c(OC)cc23)cc1 | -28%

Compound activity deposited in PubChem by National Center for Advancing Translational Sciences (NCATS).
